This is a sample that favours compounds with a hit; in the whole collection about 5.9% have one here.
DAX1 inh = DAX1 (NR0B1) inhibitors, primary screen, cell-based, HEK293, Gal4-DAX1, luciferase luminescence. HEK293 Gal4-DAX1 luciferase reporter. inhibition, % at 6.75 µM. 340,000 tested, 0.99% active. AID 504766, 2011;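 active means inhibition above the mean over all tested compounds plus 3 SD, cut at about 4.2% in these data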;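 further: 0% = DAX1-transfected cells with DMSO and 100% = empty-vector control cells with DMSO; inhibition shows as a rise in luminescence from relieved DAX1 repression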
Target sequence (P51843 207-470 limits assumed): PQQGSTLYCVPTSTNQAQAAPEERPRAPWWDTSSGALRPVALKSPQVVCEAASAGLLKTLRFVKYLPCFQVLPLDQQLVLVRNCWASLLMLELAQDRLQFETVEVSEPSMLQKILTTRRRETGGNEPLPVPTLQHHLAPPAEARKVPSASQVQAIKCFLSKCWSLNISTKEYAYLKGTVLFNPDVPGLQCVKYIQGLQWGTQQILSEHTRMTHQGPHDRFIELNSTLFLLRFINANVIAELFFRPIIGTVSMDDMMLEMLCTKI
AHR activator = AHR activators, primary screen, cell-based, luminescence, luciferase reporter, human | AHR-responsive luciferase reporter cells | activation, % at 5 µM | 320,000 tested, 2.5% active | AID 2796, 2010; in the data active means activation above about 47%;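 further: 0% = vehicle wells and 100% = reference agonist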
GAA850 FXN act = FXN promoter activators, primary screen, cell-based, luciferase luminescence, HEK293 lucGAA850 | HEK293 lucGAA850 FXN promoter luciferase reporter, 24 h; percent of 10 µM SAHA response | activation, % at 6 µM | AID 540364, 2011 | 360,000 tested, 0.56% active;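 active means activation above the average of all compounds screened plus 3 SD, cutoff fixed separately per campaign, cut at about 7.5% in these data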;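 further: 0% = DMSO wells and 100% = 10 µM SAHA wells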
HSP90 refold inh = HSP90 inhibitors, primary screen, cell lysate, luminescence. inhibition, % at 5.6 µM. Heat shock protein HSP 90 (rabbit reticulocyte lysate; luciferase refolding). 290,000 tested, 0.91% active. Rabbit reticulocyte lysate, luciferase refolding luminescence, 3 h;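 active means inhibition above the screen-wide mean plus 3 SD, computed separately per campaign, cut at about 16% in these data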;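 further: 0% = DMSO wells and 100% = 60 µM geldanamycin wells; inhibitors lower the luminescence because luciferase stays unfolded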
HSF1 activator = HSF-1 activators, primary screen, NIH3T3-HGL cells, MG132 stress, luminescence, single point; NIH3T3-HGL HSF-1 luciferase reporter, 8 h; 100% = twice DMSO control signal; activation, % at 9 µM; 300,000 tested, 1.7% active; AID 504408, 2011;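 active means mean replicate activation of at least 50% with a set share of replicates each reaching 50%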;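 further: 0% = median of the neutral control wells and 100% = twice that signal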
HSF1 inhib = HSF1 inhibitors in luciferase reporter cells, primary screen, cell-based, NIH3T3, luminescence; NIH3T3-HGL HSE-luciferase, MG132-induced, luminescence 8 h; hits give low values; 300,000 tested, 0.77% active; AID 2098, 2009; activity change, negative = inhibition, % at 7.5 µM (by protocol);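 active means more than half of replicate wells show activity change below -50%, luminescence cut by over half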;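 further: luciferase reports HSF-1 transcriptional activity via heat shock element; 0% = median of DMSO wells and -100% = zero luminescence signal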
* marks the source's active call; other numbers are inactive results; . = no result shown.

SMILES	DAX1 inh	AHR activator	GAA850 FXN act	HSP90 refold inh	HSF1 activator	HSF1 inhib
CN=C1S/C(=C\c2ccc(O)c(Br)c2)C(=O)N1C	2	-2	4	1	6	-3
Cc1ccc(C(=O)COC(=O)COc2ccccc2[N+](=O)[O-])s1	0	4	-1	.	.	.
Cc1ccc(NC(=O)CNC(=O)C23CC4CC(CC(C4)C2)C3)nc1	1	.	1	.	.	.
COCC(=O)N1CCC(Oc2ccc(C(=O)N3C[C@@H](C)O[C@@H](C)C3)cc2)CC1	0	-2	1	0	4	-3
COc1cc(C(C)=O)ccc1OCC(=O)Nc1cc(Cl)ccc1-n1cncn1	0	.	1	.	.	.
CCOC(=O)N/N=C\c1ccc(C)s1	1	23	2	0	-81	-79*
O=S(=O)(c1ccccc1)N(CC(O)Cn1c2ccccc2c2ccccc21)c1ccccc1 (stereo not given)	0	64*	-2	8	13	-3
Cc1ccc(OC(=O)c2cccc(S(=O)(=O)N(C)C)c2)c(-n2nc3ccccc3n2)c1	2	29	5	7	.	.
Cc1ccc(CC(=O)c2ccc(Cl)cc2)cc1	1	-3	2	0	25	17
CCc1cccc(NC(=O)C2CCCN(S(=O)(=O)c3cccs3)C2)c1 (stereo not given)	-2	9	-2	1	-79	-73*
CCCn1c(C(C)Nc2nc(-c3cc(Cl)c(N)c(Cl)c3)cs2)nc2cc(Cl)c(N3CCCCC3)cc21 (stereo not given)	1	12	-1	9	18	5
CC(=O)NCCNc1nc2cc(-c3cc(F)ccc3C)sc2c(=O)n1C	.	.	1	.	.	.
COc1ccc(/C(=N/Nc2ncnc3ccccc23)C(=O)O)cc1	1	73*	6	4	6	21
CC(C)CN1C(=O)C(=O)N(CC(=O)N(C)CC(=O)Nc2ccc(F)cc2)C1=O	0	-1	1	.	.	.
CC(=O)c1c(C)[nH]c(C(=O)Nc2ccccn2)c1C	0	71*	4	5	22	14
O=C1c2ccccc2C(=O)N1CCCCN(C(=O)c1cc([N+](=O)[O-])cc([N+](=O)[O-])c1)c1ccc(Cl)cc1	-1	-3	0	-4	25	14
Fc1ccc(-c2csc(-c3cccnc3)n2)cc1F	1	68*	3	-1	30	1
COc1ccc(/C=N/n2c(-c3ccccc3)n[nH]c2=S)cc1	2	5	1	1	-1	3
CCOC(=O)c1ccc(NC2=CC(=O)C(=O)c3ccccc32)cc1	3	15	0	5	-7	-5
COc1ccc(C(=O)Nc2cc3c(cc2Cl)OCCCO3)cc1	3	-3	5	-2	53*	39
FC(F)(F)c1cccc(-c2nnc(-c3ccccc3)c(N3CCOCC3)n2)c1	0	2	0	3	11	4
O=C(Nc1ccc(Cl)cc1)N1CCC(c2ccccc2)C1 (stereo not given)	6.8*	-2	3	0	76*	58
CCCSc1nsc(NC(=O)c2cccnc2OCC)n1	5.8*	2	3	1	5	6
c1ccc2c(c1)ccc1nnc(SCc3ccc4c(c3)OCO4)n12	1	65*	3	-1	44	16
Cc1cc(=O)c2ccccc2n1CC(=O)NCc1ccccc1	-3	8	-4	-3	-4	-3
SMILES	DAX1 inh	AHR activator	GAA850 FXN act	HSP90 refold inh	HSF1 activator	HSF1 inhib
CSc1nc2ccc(NS(=O)(=O)c3ccc(CNC(C)=O)cc3)cc2s1	0	0	0	.	.	.
O=C(N/N=C/c1ccccn1)c1cc(-c2cccc3ccccc23)n[nH]1	6.6*	70*	2	0	22	13
COC(=O)C(Cc1c[nH]c2ccccc12)NC(=O)c1ccc2nc[nH]c2c1 (stereo not given)	4.5*	.	6	.	.	.
CCOc1ccc(C(=O)Nc2nnc(C(C)C)s2)cc1OCC	0	59*	1	3	1	-2
O=C(Cn1nc(-c2ccccc2)ccc1=O)N1CCCCC1	0	2	0	2	-82	-79*
COc1cccc(CN2CC(C(=O)NCc3ccc(C)o3)CCC2=O)c1 (stereo not given)	3	.	0	0	108*	59
CC(NC(=O)c1ccc(Br)o1)C1CCCO1 (stereo not given)	0	-1	1	0	3	-3
O=c1cc(NCCc2ccccc2)c2ccccc2o1	0	11	2	-3	57*	23
CCc1nnc(NC(=O)c2cccc(S(=O)(=O)N3CCCCC3)c2)s1	2	16	1	-3	-57	-56*
CC(C)(C)c1ccc(NC(=O)Nc2ccc(F)cc2)cc1	.	8	2	-1	57*	30
COc1ccc(OCC(=O)Nc2cccc(-c3nc4ccccc4[nH]3)c2)cc1	-2	31	0	0	-6	-3
COc1cc(F)ccc1-c1csc(C(C)(O)c2ccc(F)c(F)c2)n1 (stereo not given)	.	.	0	.	.	.
CCN(CC)C(=O)COC(=O)C1=NN(c2cc(C)ccc2C)C(=O)CC1	0	0	1	-3	-4	-8
COc1ccc(-c2ccc(SCC(=O)Nc3cc(C)on3)nn2)cc1OC	-1	3	3	-2	8	-3
COc1ccc(OC)c(N(CC(=O)N2CCCC2)S(C)(=O)=O)c1	4.5*	-3	0	0	5	-5
O=C(COc1ccccc1/C=C1\SC(=O)NC1=O)Nc1ccc(F)cc1	0	98*	1	-1	12	6
COc1ccccc1C(=O)O/N=C(\N)c1ccc(Cl)cc1	2	69*	4	2	35	31
CC(C)C[C@@H](CN)NC(=O)c1nc[nH]c1C(=O)N[C@@H](CC(C)C)C(=O)CNC[C@H](C)NC(=O)c1nc[nH]c1C(=O)N[C@@H](CC(C)C)C(=O)O	0	.	2	.	.	.
[O-][n+]1ccccc1SCc1ccccc1	0	15	0	.	4	1
Cn1nnc2c[n+](CC(=O)c3ccc4ccccc4c3)cc(Br)c21	-1	15	-2	3	93*	41
CCOC(=O)c1cnn2c(C)cc(-c3ccccc3)nc12	4.3*	0	4	-1	20	9
COc1ccccc1-c1sc2cc3c(cc2c1C#CCO)OCO3	1	67*	2	.	.	.
COCc1nnc(NS(=O)(=O)c2ccc(C)cc2)s1	4.4*	-5	-1	0	15	1
Cc1cccc(CCN2CCN=C2N(C)C)c1	1	3	1	.	.	.

Assay outcomes as filed in PubChem.
